According to PubChem BioAssay AID1159580 (chemical genetic matrix, 2015):
Values joined by “and” are separate entries in the source; they are usually repeats but may differ in a detail not shown here. Equal entries are not always repeated. Out of some 5,500 compounds screened, about 2,000 (36%) were called active. Not shown: some 18% with an inconclusive outcome. No stated cut-off is given here; in the data, active means normalized growth mostly below about 0.91 (no sharp cut-off); inconclusive means no clear call, values can overlap the other calls; inactive means mostly above about 0.92. The list shows a part of the results.

Experiment: chemical genetic growth profiling, strain panel (AID 1159580);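 further: tested at 20 µM; growth read once vehicle control cultures reached saturation at 30 °C; 1 = growth at the plate median or of vehicle wells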
Conditions: S. cerevisiae deletion strains, growth OD

Measured: normalized growth

CC(C)=CCC/C(C)=C/CO
inactive: locus YAL013W, strain DEP1, stronger effect = lower value 1.01 | locus YAL021C, strain ccr4, stronger effect = lower value 1.02 | locus YAL026C, strain drs2, stronger effect = lower value 0.98 | locus YAL030W, strain snc1, stronger effect = lower value 0.995 | locus YBL061C, strain skt5, stronger effect = lower value 0.986 | locus YBR009C, strain hhf1, stronger effect = lower value 1.01 | locus YBR021W, strain FUR4, stronger effect = lower value 1 | locus YBR023C, strain chs3, stronger effect = lower value 1 | locus YBR171W, strain sec66, stronger effect = lower value 0.973 | locus YBR229C, strain ROT2, stronger effect = lower value 1.02 | locus YBR231C, strain swc5, stronger effect = lower value 1.02 | locus YBR279W, strain paf1, stronger effect = lower value 1.01 | locus YCL011C, strain gbp2, stronger effect = lower value 0.972 | locus YCL016C, strain dcc1, stronger effect = lower value 1.02 | locus YCL029C, strain bik1, stronger effect = lower value 0.988 | locus YCL069W, strain vba3, stronger effect = lower value 0.986 | locus YCR088W, strain abp1, stronger effect = lower value 0.976 | locus YDL005C, strain med2, stronger effect = lower value 0.979 | locus YDL035C, strain GPR1, stronger effect = lower value 1.01 | locus YDL040C, strain nat1, stronger effect = lower value 0.977 | locus YDL074C, strain BRE1, stronger effect = lower value 0.994 | locus YDL101C, strain DUN1, stronger effect = lower value 1.01 | locus YDL134C, strain PPH21, stronger effect = lower value 1.02 | locus YDL185W, strain tfp1, stronger effect = lower value 0.985 | locus YDL192W, strain arf1, stronger effect = lower value 1 | locus YDR001C, strain nth1, stronger effect = lower value 0.992 | locus YDR069C, strain doa4, stronger effect = lower value 0.984 | locus YDR101C, strain arx1, stronger effect = lower value 0.978 | locus YDR137W, strain rgp1, stronger effect = lower value 0.982 | locus YDR150W, strain NUM1, stronger effect = lower value 1.01 | locus YDR159W, strain sac3, stronger effect = lower value 0.937 | locus YDR162C, strain NBP2, stronger effect = lower value 1.01 | locus YDR195W, strain ref2 0.968 | locus YDR297W, strain sur2, stronger effect = lower value 0.987 | locus YDR318W, strain mcm21, stronger effect = lower value 0.995 | locus YDR334W, strain swr1, stronger effect = lower value 0.99 | locus YDR335W, strain msn5, stronger effect = lower value 0.987 | locus YDR388W, stronger effect = lower value 0.987 | locus YDR392W, strain spt3, stronger effect = lower value 0.929 | locus YDR502C, strain sam2, stronger effect = lower value 0.989 | locus YEL003W, strain gim4, stronger effect = lower value 0.986 | locus YEL037C, strain rad23, stronger effect = lower value 0.978 | locus YEL061C, strain CIN8 (second series), stronger effect = lower value 0.975 | locus YEL061C, strain CIN8, stronger effect = lower value 1.01 | locus YER015W, strain faa2, stronger effect = lower value 0.982 | locus YER016W, strain bim1, stronger effect = lower value 0.98 | locus YER110C, stronger effect = lower value 0.985 | locus YER111C, strain swi4, stronger effect = lower value 0.988 | locus YER155C, strain BEM2 (second series), stronger effect = lower value 1.02 | locus YER155C, strain BEM2, stronger effect = lower value 1.01 | locus YER167W, strain BCK2, stronger effect = lower value 1.01 | locus YFR010W, strain ubp6, stronger effect = lower value 0.978 | locus YGL078C, strain dbp3, stronger effect = lower value 0.984 | locus YGL086W, strain mad1, stronger effect = lower value 0.992 | locus YGL167C, strain pmr1, stronger effect = lower value 0.986 | locus YGL173C, strain kem1, stronger effect = lower value 0.958 | locus YGL227W, strain vid30, stronger effect = lower value 0.981 | locus YGL240W, strain doc1, stronger effect = lower value 0.967 | locus YGL248W, strain PDE1, stronger effect = lower value 1.03 | locus YGL253W, strain hxk2, stronger effect = lower value 0.961 | locus YGR078C, strain PAC10, stronger effect = lower value 1 | locus YGR135W, strain pre9, stronger effect = lower value 0.988 | locus YGR229C, strain SMI1, stronger effect = lower value 0.998 | locus YGR252W, strain gcn5, stronger effect = lower value 1.03 | locus YHR013C, strain ard1, stronger effect = lower value 1 | locus YHR027C, strain rpn1, stronger effect = lower value 0.977 | locus YHR030C, strain SLT2, stronger effect = lower value 1.01 | locus YHR079C, strain IRE1 (second series), stronger effect = lower value 0.993 | locus YHR079C, strain IRE1, stronger effect = lower value 0.994 | locus YHR094C, strain hxt1, stronger effect = lower value 0.995 | locus YHR129C, strain ARP1, stronger effect = lower value 1.01 | locus YHR142W, strain chs7, stronger effect = lower value 0.998 | locus YHR200W, strain rpn10, stronger effect = lower value 1 | locus YIL066C, strain RNR3, stronger effect = lower value 1.01 | locus YIL073C, strain SPO22, stronger effect = lower value 0.989 | locus YIL125W, strain kgd1, stronger effect = lower value 1 | locus YIR030C, strain dcg1, stronger effect = lower value 0.993 | locus YJL092W, strain hpr5, stronger effect = lower value 0.985 | locus YJL095W, strain BCK1 (second series), stronger effect = lower value 0.982 | locus YJL095W, strain BCK1, stronger effect = lower value 1 and 0.989 | locus YJL115W, strain asf1, stronger effect = lower value 0.993 | locus YJL129C, strain trk1, stronger effect = lower value 0.981 | locus YJL134W, strain LCB3, stronger effect = lower value 1.01 | locus YJL154C, strain vps35, stronger effect = lower value 0.988 | locus YJL164C, strain tpk1, stronger effect = lower value 1.02 | locus YJL166W, strain qcr8, stronger effect = lower value 1.01 | locus YJL168C, strain set2, stronger effect = lower value 0.992 | locus YJL187C, strain SWE1 (second series), stronger effect = lower value 1.01 | locus YJL187C, strain SWE1, stronger effect = lower value 0.993 | locus YJR043C, strain POL32, stronger effect = lower value 0.986 | locus YJR066W, strain TOR1, stronger effect = lower value 0.994
